# High-throughput results: PubChem, National Center for Advancing Translational Sciences (NCATS)
# TDP1 inh = TDP1 (human) enzyme inhibition | Q9NUW8 | Potency, µM (top dose mostly 130 µM), for the others: at the top dose activity change, negative = inhibition, most hits filed as inhibitors | recombinant TDP1, AlphaScreen DNA substrate cleavage | 350,000 tested, 0.28% active; further: potency means the concentration at half of the fitted maximal effect; nearly all actives have a fitted effect of over 40% in size
#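 AlphaScreen read-out: signal falls as enzyme removes the 3' tyrosine-FITC from a 5'-biotinylated DNA oligo (15 nM, 5 min, RT). Enzyme was E. coli-made recombinant Tdp1 at 1 nM, exposed to compound for 15 min beforehand; beads 10 ug/ml, 10 min.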
# DT40 TDP1 no CPT = qHTS for Inhibitors of human tyrosyl-DNA phosphodiesterase 1 (TDP1): qHTS in cells in absence of CPT. DT40 Tdp1-/- hTDP1 cells, no CPT, ATP luminescence, 48 h. Potency, µM (doses to about 46.2 µM), for inactives: at the top dose activity change, negative = growth inhibition, most hits filed as inhibitors. 420,000 tested, 15% active. AID 686978, 2013; further: potency means the concentration at half of the fitted maximal effect; nearly all actives have a fitted effect of over 55% in size
#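 Luminescent ATP content (CellTiter-Glo) served as the growth readout. Knockout chicken DT40 cells expressing human TDP1 were exposed to compounds without camptothecin for a minimum 48 hr at 37 °C.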
# IL1B secr inh = inhibitors of inflammasome signaling (IL-1 beta secretion); 360,000 tested, 4.7% active; activity change, % at 57.5 µM; THP-1 LPS/ATP IL-1B secretion, AlphaLISA, 16 h; active compounds read low; in the data active means activity change below about -50%; inconclusive means mostly about -30% to -49%
#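 THP-1 cells pretreated 1 hr with compounds (up to 57.5 uM final), then stimulated with LPS (250 ng/mL final) plus ATP (1.25 mM final); secreted IL-1B measured by AlphaLISA after 16 hr, decreased signal indicating inhibition.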
# DT40 TDP1 CPT = growth inhibition of DT40 Tdp1-/-;hTDP1 cells with camptothecin (screen for TDP1 inhibitors). chicken DT40 Tdp1-/-;hTDP1 cells + 20 nM CPT, ATP luminescence, 48 h. Potency, µM (series often up to 46.2 µM), for the others: top-dose activity change, negative = growth inhibition, usual class: inhibitors. 420,000 tested, 12% active; further: potency means the concentration at half of the fitted maximal effect; nearly all actives have a fitted effect of over 55% in size
#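 Cell growth measured by CellTiter-Glo luminescence after a minimum 48 h, 37 C compound exposure with 20 nM CPT in Tdp1-knockout DT40 cells stably expressing hTDP1, seeded 400/well; qHTS titration format.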
# Six1-Eya2 blk = blocks human Six1 binding to Eya2. 360,000 tested, 0.56% active. Q15475+O00167. activity change, % (concentration not given with the values). AlphaScreen GST-Six1/His-Eya2 binding, biochemical; active compounds read low; in the data active means activity change below about -65%; inconclusive means mostly about -30% to -63%
# Target sequence (O00167 whole entry, looked up): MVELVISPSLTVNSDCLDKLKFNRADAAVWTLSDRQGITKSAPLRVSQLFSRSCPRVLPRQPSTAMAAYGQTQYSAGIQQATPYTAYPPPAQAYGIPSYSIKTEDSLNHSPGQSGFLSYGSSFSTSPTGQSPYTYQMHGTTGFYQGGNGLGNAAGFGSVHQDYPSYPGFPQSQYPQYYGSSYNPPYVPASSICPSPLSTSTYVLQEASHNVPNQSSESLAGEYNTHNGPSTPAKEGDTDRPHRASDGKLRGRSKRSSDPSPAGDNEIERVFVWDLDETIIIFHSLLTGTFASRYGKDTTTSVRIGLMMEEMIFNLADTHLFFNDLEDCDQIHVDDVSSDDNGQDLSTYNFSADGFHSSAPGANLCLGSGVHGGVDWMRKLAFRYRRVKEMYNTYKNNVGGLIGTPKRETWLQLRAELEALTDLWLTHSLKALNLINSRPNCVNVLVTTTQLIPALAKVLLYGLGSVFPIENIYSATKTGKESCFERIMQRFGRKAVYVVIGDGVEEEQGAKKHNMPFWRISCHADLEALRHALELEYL
# Target sequence (Q15475 whole entry, looked up): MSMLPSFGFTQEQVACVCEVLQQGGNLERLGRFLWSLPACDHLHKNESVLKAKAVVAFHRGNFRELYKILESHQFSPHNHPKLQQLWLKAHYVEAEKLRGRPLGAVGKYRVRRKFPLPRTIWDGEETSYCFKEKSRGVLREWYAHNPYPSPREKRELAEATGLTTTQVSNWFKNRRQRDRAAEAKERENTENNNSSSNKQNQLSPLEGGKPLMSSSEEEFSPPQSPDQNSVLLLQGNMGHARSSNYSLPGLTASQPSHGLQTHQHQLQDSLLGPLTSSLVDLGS
#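 Six1/Eya2 binding was read as AlphaScreen signal after compounds were pinned into GST-Six1 plus His-tagged Eya2 (5X stock 250/500 nM) in pH 8.0 Tris/NaCl/TCEP buffer, beads added, then incubated 1 h, 37 C, dark.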
# CtBP-E1A blk = inhibitors of CtBP/E1A interaction; AlphaScreen GST-E1A/His-CtBP binding, 1536-well; active compounds read low; activity change, % (no concentration beside the values); 340,000 tested, 0.49% active; AID 651724; in the data active means activity change below about -65%; inconclusive means mostly about -30% to -63%
#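 In 5 uL wells, 23 nL compound meets equimolar GST-E1A and His-CtBP (5X stock 125 nM each) for 2 h, 37 °C. Beads (5X, 50 ug/mL) then 1 h, 37 °C, dark.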
# * marks the source's active call; other numbers are inactive results; u = inconclusive; x = no result given; [ ] = another dose, or the depositor's remark. The list is not random: actives were taken first. Their share in the collection is about 18%. Unless noted, the call rests on the fitted dose curve; in most records, active means well fitted curve in the direction sought with a large enough effect; inconclusive means small, poorly fitted or top-dose-only effect, or another doubt; inactive means no such curve, though single readings can be large; an effect the other way counts as inactive or inconclusive. On the % scale 0 is the no-effect control and ±100 the full control effect.
SMILES,TDP1 inh,DT40 TDP1 no CPT,IL1B secr inh,DT40 TDP1 CPT,Six1-Eya2 blk,CtBP-E1A blk
CC1(C(=O)Nc2ccc3c(c2)OCO3)CCN1C(=O)Cc1cccs1 (stereo not drawn),x,u,-7,u,-22,-13
Cc1onc(-c2c(F)cccc2Cl)c1C(=O)NCc1cccs1,5%,3%,-4,-13%,7,9
CCOC(=O)C1=C(Cc2ccc(C)cc2)C(=O)c2ccccc2C1=O,7%,x,x,x,x,x
CC(=O)c1ccc(-c2cccc([C@H]3[C@@H]4C=CC[C@@H](C)[C@@H]4C(=O)N3Cc3ccccc3)c2)cc1,1%[56.1 µM],13µM*,-20,10µM*,-12,-11
Cc1ccc2c(C)[nH]c(=O)cc2c1,-6%,7.3µM*,34,7.3µM*,-9,-2
Cc1ncc([N+](=O)[O-])n1CCOC(=O)Nc1ccc(Cl)c(Cl)c1,10%,-26%,u,-26%,-3,-3
Cc1csc(NC(=O)C2CC(=O)N(c3ccc4c(c3)OCCO4)C2)n1 (stereo not drawn),1%,11%,0,-19%,-1,2
Cc1oc(-c2cccc(Cl)c2)nc1CN1CCCC(C(=O)NCc2ccco2)C1 (stereo not drawn),1%,u,-4,u,-8,-9
O=C(CC1N=C2c3ccccc3N=C(SCc3ccc(Cl)cc3)N2C1=O)NC1CCCCC1 (stereo not drawn),6%,u,x,u,x,x
CCOc1ccc(C(=O)NCC(=O)NCC(c2ccccc2OC)N2CCCC2)cc1 (stereo not drawn),1%,4%,-17,-11%,2,-25
Cc1[nH]c2ccc3c(ncn3CCC#N)c2c1C,4%,-1%,-23,5%,-4,-10
Cc1nc2cnc(Nc3ccccc3)nc2n(CCC#N)c1=O,x,-21%,x,-6%,x,x
CCC(C)NC(=O)Cn1c(=O)n(Cc2ccc(C(=O)NCc3ccc(C)cc3)cc2)c(=O)c2ccccc21 (stereo not drawn),-2%[12.3 µM],23µM*,x,10µM*,x,x
NC(Cc1ccc(Cl)cc1)c1csc(NC(=O)NCCc2ccccc2)n1 (stereo not drawn),x,u,-8,23µM*,-11,-4
Cc1cccc(-n2c(SCC(=O)Nc3ccc(C)c(C)c3)nc3n[nH]c(C)c3c2=N)c1,0%,7.3µM*,x,10µM*,x,x
CCn1c(CNC(=O)Cc2ccc(OC)cc2)nnc1SCCOc1ccccc1,3%,16µM*,u,u,-3,0
Cc1ccc([N+](=O)[O-])c(OCCN2C(=O)NC(C)(C)C2=O)c1,-8%,-18%,-4,1%,3,x
CCN(CC)CCCNC(=O)c1ccc2c(c1)NC(=O)C(CS(=O)(=O)Cc1ccc(F)cc1Cl)N2 (stereo not drawn),5%,-2%,x,-15%,x,x
CCOc1ccc2nc(NS(=O)(=O)c3ccc(NC(C)=O)cc3)sc2c1,5%,-17%,18,-5%,-2,-3
COCCn1c(=O)[nH]c2cc(C(=O)Nc3cc(OC)c(OC)c(OC)c3)ccc2c1=O,x,-45%,11,-2%,-5,-13
C/C=C(/C)C(=O)OC1C(OC(C)=O)[C@@]2(CO)C(O)C[C@@]3(C)C(=CCC4[C@@]5(C)CCC(OC6OC(C(=O)O)[C@@H](O[C@@H]7OC(CO)C(O)C(O)C7O)C(O)[C@H]6O[C@@H]6OC(CO)C(O)C(O)C6O)[C@](C)(CO)C5CC[C@@]43C)C2CC1(C)C (stereo partly drawn),8%,u,x,u,x,x
Cc1ccc(S(=O)(=O)c2cn(Cc3ccc(F)cc3)c3cc(N4CCCC4)c(F)cc3c2=O)cc1,1%,u,x,u,x,x
CS(=O)(=O)N(CC(O)CON=C1c2ccccc2-c2ccccc21)c1ccc(F)cc1 (stereo not drawn),4%,u,-6,-22%,-10,-19
COc1ccc(OC)c(S(=O)(=O)NCCCN2CCOCC2)c1,1%,-2%,-10,-8%,-6,x
C[C@@H](Cc1cccc(C(F)(F)F)c1)NCCOC(=O)c1ccccc1,10%[21 µM],x,x,x,x,x
SMILES,TDP1 inh,DT40 TDP1 no CPT,IL1B secr inh,DT40 TDP1 CPT,Six1-Eya2 blk,CtBP-E1A blk
O=C(NC1=NCCS1)c1cc2ccccc2o1,1%,-9%,-1,-16%,0,6
COc1ccc(-c2ccc(CN3C(CC(C)C)C(=O)N(Cc4cn(CC5CCCCC5)nn4)CCS3(=O)=O)cc2)cc1OC (stereo not drawn),x,21µM*,-11,23µM*,3,2
COc1ccc(Cl)cc1NC(=O)COC(=O)CC(C)(C)CC1=NS(=O)(=O)c2ccccc2N1,2%,21µM*,x,u,x,x
NC(CCc1ccccc1)c1csc(NC(=O)NCCc2ccccc2)n1 (stereo not drawn),x,u,u,23µM*,-17,-12
Cc1ccc(-c2noc(CCC(=O)N(C)c3ccccc3F)n2)cc1,-2%,u,x,u,x,x
CC(C)Cn1c(SC(C)C(=O)Nc2ccc3c(c2)OCCO3)nc2ccccc2c1=O (stereo not drawn),0%,u,-14,29µM*,-10,-3
CCCc1nc2ccc(C)cn2c1Cc1ccccc1OC,x,21µM*,0,21µM*,-11,-6
O=C(O)c1cccc2c1Cc1cc([N+](=O)[O-])ccc1-2,x,u,u,-17%,-27,-20
Oc1ccc(N=Nc2ccc3c(c2)OCCO3)c(O)c1,11%,u,-13,u,-21,-5
COc1ccc(OC)c(CN2CCN(CCc3ccccc3)C(CCO)C2)c1 (stereo not drawn),-5%,u,-11,12µM*,-6,-5
Cc1ccccc1NC(=O)c1c(NC(=O)c2ccncc2)sc2c1CCC(C(C)(C)C)C2 (stereo not drawn),x,6.5µM*,x,18µM*,x,x
CCCCc1nc2sc3c(SCC(=O)NCc4ccco4)ncnc3c2c2c1CCC2,3%,11µM*,17,13µM*,1,2
O=C(NCCCc1ccncc1)C1CCC(=O)N(Cc2ccc(Cl)cc2)C1 (stereo not drawn),1%[56.1 µM],2%,5,0%,5,-17
O=C(CNC(=O)c1cc(Cl)nc2ccccc12)Nc1ccccc1Br,0%,u,11,-14%,0,-2
Cc1cccc(Nc2nc(-c3ccccc3)nc3ccccc23)c1,-1%[12.3 µM],-81%,x,u,x,x
CN(Cc1ccccc1)C(=O)C1CCCN(Cc2ccc(Cl)cc2)C1 (stereo not drawn),-4%,26µM*,u,-95%,9,24
CSc1ccc(-c2nc3ccc(C)cn3c2Nc2ccccc2C)cc1,0%,7%,x,-18%,x,x
CCOc1ccc(N(CC(=O)Nc2ccccc2C)S(=O)(=O)c2c(C)noc2C)cc1,4%,2.9µM*,29,4.6µM*,-3,1
CN(C)CCCC(C)(O)C(Cc1ccccc1)c1ccccc1 (stereo not drawn),5%,21µM*,-17,u,3,8
